The text below walks through data of PubChem BioAssay (NCI).

Structures are written as SMILES. About 79,000 compounds went through this panel and 15% of them were active in at least one assay; those are over-represented in the sample as a whole. A number with no mark means an inactive call. The source made the active and inactive calls. Cut-off read from the data, not from the text of the source: active = growth inhibition above about 70%; inactive = the rest.

The nature of one assay: NCI Yeast Anticancer Drug Screen. Data for the sgs1 mgt1 strain (AID 161).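 Note: 0% = growth of cultures given vehicle only.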 The conditions noted are these: S. cerevisiae sgs1 mgt1 strain, at 50.0 µM, hits give high values. In short, it runs like this:
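This yeast growth screen uses a strain with defined DNA-repair lesions; compound-treated growth is compared with vehicle-treated growth.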
`NC(N)=NS(=O)(=O)c1ccc(NC(=O)c2cccn3c(=O)c4ccccc4nc23)cc1`: the growth inhibition is 30.3%.

As for `S=c1cn[nH]c2ccccc12`, the growth inhibition is 16.9%.

`S=C1CNC(=S)CN1`: the growth inhibition is 0.7%.

On to `CCCCN(CCCC)CC1OCCO1`, for which the growth inhibition was -2.45%.

Regarding `COc1ccccc1Br`, the growth inhibition is -2%.

Consider `CC1=C(C(=O)Nc2ccccc2C)C(c2ccco2)C(C(=O)Nc2ccccc2C)=C(C)N1C`, for which the growth inhibition is -38.1%.

As to `OC1CSCCSCCCSCCSC1`, the growth inhibition was 44.5%.

Consider `Cn1c(=O)c2c(ncn2CCSCC2=NS(=O)(=O)c3cc(S(N)(=O)=O)c(C(F)(F)F)cc3N2)n(C)c1=O`, for which the growth inhibition is -6.5%.

Turning to `COC(=O)C1(C(C(=O)c2ccccc2)c2ccccc2)NC(=S)NC(=O)C1C#N` (stereo not given), the growth inhibition is -19.9%.

For the compound `CCCC(=N)OCC`, the growth inhibition was -20.4%.

Consider `COc1ccc(/C=N/N2CN(C(C)C(=O)O)B(NC34CC5CC(CC(C5)C3)C4)N=C2N)cc1OC` (stereo not given), for which the growth inhibition was 10.3%.

As to `CCOC(=O)/C(=C\c1cccc(F)c1)C(C)=O`, the growth inhibition is 7.05%.

In the case of `COC1CCC2(C)C3CCC4C(=CCC5C(C)(C)C(=O)CCC45C)CC3(C)CCC2C1(C)C` (stereo not given), the growth inhibition is -8.55%.

Turning to `N#Cc1cnn(-c2ccccc2)c1N`, the growth inhibition is -0.3%.

`COc1ccc(NC(=O)C(=O)C(C(=O)c2ccccc2)C2OC(=O)c3ccccc32)c([N+](=O)[O-])c1` (stereo not given): the growth inhibition was -23.2%.

With `CC(C)CC(=O)OC1CCCCC1C1CCCCC1` (stereo not given), the growth inhibition is 12.3%.

Regarding `Cc1nc2c(-c3ccccc3)[nH]c(C)c2c(=O)o1`, the growth inhibition is -31.9%.

For the compound `O=C(O)COc1cc2c(cc1Cc1ccc3c(c1)OCO3)OCO2`, the growth inhibition is 0.25%.

Take `COc1cc(C=O)cc(NC(C)=O)c1OC(C)=O`: the growth inhibition is 4.85%.

Consider `Cc1ccc(S(=O)(=O)Oc2c([N+](=O)[O-])cc(-c3ccccc3)cc2[N+](=O)[O-])cc1`, for which the growth inhibition is 63%.

On to `CCOC(=O)C(NC(=O)c1ccccc1)(N1CCN(c2cc3c(cc2F)c(=O)c(C(=O)O)cn3CC)CC1)C(F)(F)F` (stereo not given), for which the growth inhibition is -3.3%.

Regarding `CCC1CCC(Cc2ccncc2)CC1` (stereo not given), the growth inhibition was -11.9%.

As to `CCCC(=O)Nc1cc([N+](=O)[O-])c([N+](=O)[O-])cc1OC`, the growth inhibition is 0%.

`O=c1oc2ccc(Cl)cc2c(=O)n1-c1cc(Cl)ccc1[N+](=O)[O-]`: the growth inhibition was -6.8%.

Regarding `CCCCCCCCCCCCCC(N)=O`, the growth inhibition was -18.2%.

As for `Cn1c(=O)c2c(-c3ccccc3)onc2n(C)c1=O`, the growth inhibition was 22.4%.

For the compound `Clc1cc(OCC23CC4CC(CC(C4)C2)C3)nc(OCC23CC4CC(CC(C4)C2)C3)n1`, the growth inhibition was -18.7%.

For the compound `O.[Cl][Pt].[NH-]CC[S-]`, the growth inhibition was 12.3%.

Turning to `CCOC(=O)c1ccc(CSc2ccc(OC)cc2)cc1`, the growth inhibition was 86.4% (active).

Take `N#Cc1sc2c(c1OC(=O)c1ccc(C(F)(F)F)cc1)c(=O)n(-c1ccccc1)c(=S)n2-c1ccccc1`: the growth inhibition was 1.05%.

Turning to `CSC(=N\N=C\c1c(F)cccc1Cl)/N=C/N(C)C`, the growth inhibition is 12.7%.

`CSc1nc(NCc2ccc(Cl)cc2)c2[nH]c(C)nc2n1`: the growth inhibition was 18.4%.

Turning to `CCCCCCCc1ccccc1`, the growth inhibition is -19.6%.

For `COc1ccc(CC(O)CN2CCC(CCN)CC2)cc1` (stereo not given), the growth inhibition was -12.2%.

Turning to `Cc1n[nH]c(=O)[nH]c1=O`, the growth inhibition was -2.7%.

Consider `CC(=O)Oc1cccc(CN2CCc3ccccc3C2)c1`, for which the growth inhibition is 1.55%.

For the compound `CC(=O)Nc1cc(F)c(N)c(F)c1`, the growth inhibition was -13.3%.

`Cc1ccc(C)c(OC(=O)Nc2ccccc2)c1`: the growth inhibition was -10.1%.

For the compound `O=C1C2C(C(=O)N1c1ccccc1)C1(Br)c3ccccc3C2(Br)C2C(=O)N(c3ccccc3)C(=O)C21` (stereo not given), the growth inhibition is -3.35%.

For `CC1=C(C)C2C3C(=O)NC(=O)C3C1C1C3C(=O)NC(=O)C3C21` (stereo not given), the growth inhibition was 7.3%.

The next assay can be described thus: NCI Yeast Anticancer Drug Screen. Data for the cln2 rad14 strain (AID 165).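 Note: 0% = growth equal to vehicle treated cultures.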 The conditions noted are these: S. cerevisiae cln2 rad14 strain, at 50.0 µM, hits give high values. An outline of the steps:
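Strain: cln2 rad14 yeast, altered in cell cycle control and DNA damage repair. Read-out: growth inhibition vs vehicle.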
As for `NC(N)=NS(=O)(=O)c1ccc(NC(=O)c2cccn3c(=O)c4ccccc4nc23)cc1`, the growth inhibition was 11.7%.

Turning to `S=c1cn[nH]c2ccccc12`, the growth inhibition is 7.85%.

Take `S=C1CNC(=S)CN1`: the growth inhibition is 8.75%.

As to `CCCCN(CCCC)CC1OCCO1`, the growth inhibition was -16.6%.

As for `COc1ccccc1Br`, the growth inhibition was -15.3%.

With `CC1=C(C(=O)Nc2ccccc2C)C(c2ccco2)C(C(=O)Nc2ccccc2C)=C(C)N1C`, the growth inhibition is -15.5%.

Take `OC1CSCCSCCCSCCSC1`: the growth inhibition is 15.5%.

Consider `Cn1c(=O)c2c(ncn2CCSCC2=NS(=O)(=O)c3cc(S(N)(=O)=O)c(C(F)(F)F)cc3N2)n(C)c1=O`, for which the growth inhibition was -35.6%.

Regarding `COC(=O)C1(C(C(=O)c2ccccc2)c2ccccc2)NC(=S)NC(=O)C1C#N` (stereo not given), the growth inhibition is 6.25%.

For `CCCC(=N)OCC`, the growth inhibition is -0.45%.

As to `COc1ccc(/C=N/N2CN(C(C)C(=O)O)B(NC34CC5CC(CC(C5)C3)C4)N=C2N)cc1OC` (stereo not given), the growth inhibition is -25.2%.

With `CCOC(=O)/C(=C\c1cccc(F)c1)C(C)=O`, the growth inhibition is -4.9%.

Take `COC1CCC2(C)C3CCC4C(=CCC5C(C)(C)C(=O)CCC45C)CC3(C)CCC2C1(C)C` (stereo not given): the growth inhibition is -12.8%.

On to `N#Cc1cnn(-c2ccccc2)c1N`, for which the growth inhibition is -0.85%.

In the case of `COc1ccc(NC(=O)C(=O)C(C(=O)c2ccccc2)C2OC(=O)c3ccccc32)c([N+](=O)[O-])c1` (stereo not given), the growth inhibition was 26.1%.

`CC(C)CC(=O)OC1CCCCC1C1CCCCC1` (stereo not given): the growth inhibition is 7.25%.

Regarding `Cc1nc2c(-c3ccccc3)[nH]c(C)c2c(=O)o1`, the growth inhibition is -8.8%.

With `O=C(O)COc1cc2c(cc1Cc1ccc3c(c1)OCO3)OCO2`, the growth inhibition is 1.15%.

In the case of `COc1cc(C=O)cc(NC(C)=O)c1OC(C)=O`, the growth inhibition was -4.85%.

Regarding `Cc1ccc(S(=O)(=O)Oc2c([N+](=O)[O-])cc(-c3ccccc3)cc2[N+](=O)[O-])cc1`, the growth inhibition is 34.5%.

Consider `CCOC(=O)C(NC(=O)c1ccccc1)(N1CCN(c2cc3c(cc2F)c(=O)c(C(=O)O)cn3CC)CC1)C(F)(F)F` (stereo not given), for which the growth inhibition was -18.4%.

For the compound `CCC1CCC(Cc2ccncc2)CC1` (stereo not given), the growth inhibition is -78.9%.

On to `CCCC(=O)Nc1cc([N+](=O)[O-])c([N+](=O)[O-])cc1OC`, for which the growth inhibition was 1.65%.

In the case of `O=c1oc2ccc(Cl)cc2c(=O)n1-c1cc(Cl)ccc1[N+](=O)[O-]`, the growth inhibition is -11.5%.

On to `CCCCCCCCCCCCCC(N)=O`, for which the growth inhibition was 4.85%.

`Cn1c(=O)c2c(-c3ccccc3)onc2n(C)c1=O`: the growth inhibition was 33.7%.

Consider `Clc1cc(OCC23CC4CC(CC(C4)C2)C3)nc(OCC23CC4CC(CC(C4)C2)C3)n1`, for which the growth inhibition is -4.8%.

On to `O.[Cl][Pt].[NH-]CC[S-]`, for which the growth inhibition is -9.6%.

Take `CCOC(=O)c1ccc(CSc2ccc(OC)cc2)cc1`: the growth inhibition is 76.5% (active).

Turning to `N#Cc1sc2c(c1OC(=O)c1ccc(C(F)(F)F)cc1)c(=O)n(-c1ccccc1)c(=S)n2-c1ccccc1`, the growth inhibition is 0.8%.

On to `CSC(=N\N=C\c1c(F)cccc1Cl)/N=C/N(C)C`, for which the growth inhibition was 14.8%.

Regarding `CSc1nc(NCc2ccc(Cl)cc2)c2[nH]c(C)nc2n1`, the growth inhibition is -3%.

Consider `CCCCCCCc1ccccc1`, for which the growth inhibition is 3.95%.

For `COc1ccc(CC(O)CN2CCC(CCN)CC2)cc1` (stereo not given), the growth inhibition is -47.9%.

Consider `Cc1n[nH]c(=O)[nH]c1=O`, for which the growth inhibition was 3.45%.

Take `CC(=O)Oc1cccc(CN2CCc3ccccc3C2)c1`: the growth inhibition is -31.2%.

Regarding `CC(=O)Nc1cc(F)c(N)c(F)c1`, the growth inhibition was -5.25%.

On to `Cc1ccc(C)c(OC(=O)Nc2ccccc2)c1`, for which the growth inhibition was -4.1%.

Take `O=C1C2C(C(=O)N1c1ccccc1)C1(Br)c3ccccc3C2(Br)C2C(=O)N(c3ccccc3)C(=O)C21` (stereo not given): the growth inhibition is -13.4%.

Consider `CC1=C(C)C2C3C(=O)NC(=O)C3C1C1C3C(=O)NC(=O)C3C21` (stereo not given), for which the growth inhibition was -12.8%.
